Results reported in PubChem BioAssay.
A number with no mark means an inactive call. Active and inactive are the calls of the source.

test: E. coli growth modulation, two-sided OD650, primary screen, E. coli filamentation project, strain DRC41, 24 h (AID 1093); conditions: OD650, 24 h, higher = more signal, called active from +8 up or from −8 down;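 also: MC1000 strain lacking acrAB efflux and sulA so SOS filamentation is blocked; test concentration not given here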

SMILES | z-score
COC(=O)c1ccc(OC)c(/C=C\CC(CCc2ccccc2)OC(C)=O)c1 (stereo not given) | -0.031
C[N+](C)(C)CCCC[C@@H]1NC(=O)[C@H]2C[C@@H](C(=O)NCCCCCCN)[C@@H](c3cccc(OCCO)c3)N2C1=O | 0.27
C/C=C/[C@@H](CCn1cc([C@H](O)c2ccccc2)nn1)[Si](C)(C)c1ccc(OC)cc1 | 1.43
CCCCCCCCCCC(O)C1C=CC2C(=O)NC(=O)C2N1Nc1ccccn1 (stereo not given) | -15.5 (active)
COC(=O)[C@@]1(Cc2ccc(F)cc2)[C@H]2c3cc(C(=O)N(C)C)n(CCSCCO)c3C[C@H]2CN1C(=O)c1ccccc1 | 0.162
CC1CC/C=C\[C@H]2OC34C=CCN(Cc5ccccc5)C(=O)[C@H]3N(CCO)C(=O)[C@@H]4C2C(=O)O1 (stereo not given in full) | 1.36
C=C(COC)C(=O)CC[C@H](OC(=O)c1ccccc1-c1ccccc1C(=O)O)c1ccc(OCCO)cc1 | 0.802
C=CCC(OC(C)=O)[C@@H]1[C@@H](N(Cc2cc3ccccc3o2)C(=O)Cc2ccc(OC)cc2)c2cc(OCCCO)ccc2N1C(=O)c1ccc(-c2ccccc2)cc1 (stereo not given in full) | 1.53
CC1CC/C=C\[C@H]2OC34C=CCN(c5ccc(Cl)cc5)C(=O)[C@H]3N(C(CO)C(C)C)C(=O)[C@]4(C)C2C(=O)O1 (stereo not given in full) | -0.304
O=C1O[C@@H](c2ccccc2)[C@@H](c2ccccc2)N2[C@@H](c3ccc(O)cc3)[C@]3(C(=O)Nc4ccc(C#CC5(O)CCCCCC5)cc43)[C@@H](C(=O)N3CCN(c4ncccn4)CC3)[C@H]12 | 1.52
